Only some compounds are listed: those with a hit (about 7.3% of all), similar ones and a draw of the others.
Luc counter: Kinase-Glo luciferase inhibition (counter-screen); Q27757; Potency, µM (top dose mostly 38.3 µM), inactives show at the top dose activity change, negative = inhibition, actives largely listed as inhibitors; Kinase-Glo luciferase, ATP luminescence, 8 min; AID 1379; hit rate 0.28% among 200,000; note: % is set by controls: 0 for no effect and ±100 for the full control effect; nearly all actives have a fitted effect of over 60% in size
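Substrate mix (final 50 mM imidazole pH 7.2, 50 mM KCl, 7 mM MgCl2, 10 uM ATP, 0.01% Tween 20, 0.05% BSA) plus pin-tool compound, then Kinase-Glo detection mix; 8 min ambient, luminescence read.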
Rab9 prom act: activates the Rab9 promoter | Huh7 Rab9 promoter-luciferase reporter, luminescence, 24 h | Potency, µM (highest dose often 9.22 µM), inactives show at the top dose activation, negative = inhibition, actives largely listed as activators | hit rate 2.8% among 320,000 | AID 485297; note: % of control where 0% means no effect; nearly all actives have a fitted effect of over 60% in size
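Luminescence from Amplite-detected luciferase (10 minutes, ambient) reports Rab9 promoter activation. Before that, stable Rab9-luciferase Huh7 cells (1500/well, reduced-serum OP-MEM I plus 10% FBS) were exposed to compound for 24 hours at 37C.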
FLuc modulator: inhibits or activates purified firefly luciferase, miR-21 counter-screen; purified FLuc, Km substrates, luminescence inhibition; Potency, µM (doses to about 57.5 µM), without a hit: top-dose activity change, negative = inhibition, usual class: inhibitors; hit rate 6.9% among 360,000; AID 588342;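 note: plate controls were vehicle for no effect and reference inhibitor for full effect; nearly all actives have a fitted effect of over 55% in size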
Target sequence (P08659 whole entry, looked up): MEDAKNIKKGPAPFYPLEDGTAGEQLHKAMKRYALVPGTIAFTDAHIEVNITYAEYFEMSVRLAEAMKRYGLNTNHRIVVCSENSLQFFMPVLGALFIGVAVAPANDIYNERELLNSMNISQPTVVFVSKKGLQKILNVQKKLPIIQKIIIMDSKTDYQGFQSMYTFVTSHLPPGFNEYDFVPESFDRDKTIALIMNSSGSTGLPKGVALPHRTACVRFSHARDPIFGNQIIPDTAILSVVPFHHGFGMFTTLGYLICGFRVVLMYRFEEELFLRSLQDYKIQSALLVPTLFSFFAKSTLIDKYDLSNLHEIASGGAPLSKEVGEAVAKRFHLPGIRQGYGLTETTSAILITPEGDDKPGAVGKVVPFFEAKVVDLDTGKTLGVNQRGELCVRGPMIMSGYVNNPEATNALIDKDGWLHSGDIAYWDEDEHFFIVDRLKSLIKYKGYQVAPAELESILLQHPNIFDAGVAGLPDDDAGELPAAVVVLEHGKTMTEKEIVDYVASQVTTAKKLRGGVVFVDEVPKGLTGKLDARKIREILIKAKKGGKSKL
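Purified P. pyralis luciferase (10nM final) with 10uM D-luciferin and 10uM ATP (Km levels) in 50mM Tris acetate pH 7.5, 10mM Mg acetate, 0.01% Tween-20, 0.05% BSA; qHTS 6-point titration, ~60 µM downward; luminescence read.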
SMN2 splice enh: increases expression of the SMN2 splice variant | HEK293 SMN2-luciferase splicing reporter, luminescence, 30-36 h | Potency, µM (highest dose often 46.1 µM), inactives show top-dose activity change, positive = activation, most hits filed as activators | hit rate 2.8% among 210,000; note: % of control where 0% means no effect; nearly all actives have a fitted effect of over 55% in size
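HEK293 cells carry an SMN2 […]–luciferase reporter in which exon 7 inclusion puts luciferase in frame. Cells were plated 10-12 h before compound addition, then incubated 30-36 h at 37C. ONE-Glo luminescence was read; sodium butyrate at 4.5 mM final served as control.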
ELG1 genotoxic: inducers of genotoxicity in HEK293T ELG1-luciferase cells; HEK293T ELG1-luciferase reporter, luminescence, 16 h; Potency, µM (top dose mostly 46 µM), without a hit: top-dose activity change, positive = activation, hits mostly activators; hit rate 1.3% among 330,000; AID 504466; note: % of control where 0% means no effect; nearly all actives have a fitted effect of over 60% in size
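After overnight (16 hr) compound treatment at 37 °C, ELG1-luciferase HEK293T cells were lysed with ONE-Glo; luminescence quantified 30 min later at room temperature.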
NPC1 promoter act: activators of NPC1 promoter; Potency, µM (series often up to 9.22 µM), for inactives: at the top dose activation, most hits filed as activators; hit rate 2.4% among 320,000; Huh7 NPC1 promoter luciferase reporter, 24 h; note: % of control where 0% means no effect; nearly all actives have a fitted effect of over 60% in size
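Cells: Huh7 expressing luciferase under the NPC1 promoter, 1500/well. Seeded 2 h, compound added, incubated 24 h at 37 °C. Luciferase reagent, 10 min ambient, then luminescence.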
An asterisk follows results filed as active; ? = inconclusive; / = not tested or not shown; [ ] = another dose, or the depositor's remark. Calls come from the whole dose curve; as a rule, active = well fitted curve in the direction sought with a large enough effect; inconclusive = small, poorly fitted or top-dose-only effect, or another doubt; inactive = no such curve, though single readings can be large; an effect the other way counts as inactive or inconclusive. Potency is the fitted concentration of half-maximal effect.

SMILES	Luc counter	Rab9 prom act	FLuc modulator	SMN2 splice enh	ELG1 genotoxic	NPC1 promoter act
CC1=NN(C(N)=S)C(=O)C1N=Nc1ccccc1C (stereo not drawn)	1.6%	3.7%	21.3µM*	?	1.0%	13.4%
CC(C)C(=O)OCC(=O)NCc1ccccc1Cl	2.2%	-1.8%	16.9µM*	2.2%	4.2%	?
C=CCn1c(-c2ccccc2)c[nH]c1=S	-14.3%	28.0%	26.9µM*	-2.2%	13µM*	24.3%
CCOC(=O)Cc1csc(NC(=O)c2ccc3c(c2)OCO3)n1	-7.2%	-0.4%	12µM*	?	2.2%	0.2%
Cc1cc(O)c2c(c1O)C(=O)C(O)=C(O)C2=O	0.8%	/	/	-8.7%	/	/
CC(=O)N(/N=C1\Sc2ccccc2C1=O)c1ccc(C)cc1C	-3.6%	22.9%	16.9µM*	-67.5%	14.6µM*	?
O=C(CC1N=C2c3ccccc3N=C(SCc3ccccc3F)N2C1=O)NCc1ccc2c(c1)OCO2 (stereo not drawn)	/	/	-10.2%	/	/	/
COc1ccc(NC(=O)C(NC(=O)/C=C\c2ccc3c(c2)OCO3)c2ccc(C)cc2)cc1 (stereo not drawn)	/	/	-1.3%	-10.0%	/	/
COc1ccccc1CNC(=O)Cn1ncc2c(C)n(Cc3ccccc3Cl)c(C)c2c1=O	/	/	-17.3%	-14.8%	/	/
C[N+](C)(C)c1ncnc2c1ncn2[C@@H]1C[C@H](O)[C@@H](CO)O1	-2.6%[7.66 µM]	/	/	-11.4%[9.22 µM]	/	/
COc1ccc(OC)c(CCNC(=O)CCc2cn(Cc3cc(C)ccc3C)c3ccccc23)c1	/	/	-7.6%	/	/	/
c1ccc2c(COn3nnc4ccccc43)cccc2c1	2.5%	2.51µM*	10.7µM*	/	8.91µM*	?
COc1ccc(C(=O)Nc2cc(C)on2)c(OC)c1	/	3.16µM*	10.7µM*	/	?	3.16µM*
COCCn1c(=O)[nH]c(=O)c2c1nc(-c1ccc(-c3ccc(Cl)cc3[N+](=O)[O-])o1)n2Cc1ccccc1	-1.0%	-1.6%	-1.4%	?	-13.5%	-2.8%
COC(=O)c1ccc(NC(=O)Nc2ccc3c(c2)nc(C)n3C)cc1	-2.1%	?	?	/	0.8%	?
CC(C)(C)C(=O)Nc1ccc(-c2nc3ccc(NC(=O)C(C)(C)C)cc3[nH]2)cc1	/	/	1.9µM*	?	/	/
N#Cc1cccc(NC(=O)COC(=O)c2cc(S(=O)(=O)Nc3ccccc3Cl)ccc2O)c1	/	/	/	/	-3.0%	/
Cc1c(NS(C)(=O)=O)cccc1-c1nc2ccccc2s1	/	/	8.49µM*	/	/	/
Cc1ccc(CSc2nc3cccnc3n2Cc2ccc(C(=O)NCc3cccs3)cc2)cc1	/	/	0.953µM*	/	/	/
Cc1ccc(C)c(NC(=O)C(Cc2ccccc2)N2Cc3ccccc3C2=O)c1 (stereo not drawn)	/	/	-14.1%	/	/	/
CCCNC(=O)c1cc(-c2ccc(OC)cc2)on1	-4.1%	2.82µM*	2.39µM*	10µM*	4.61µM*	0.891µM*
Cc1ccc(Cl)cc1N1CCN(C(=O)CCS(=O)(=O)c2ccc3c(c2)oc(=O)n3C)CC1	/	/	-8.1%	/	/	/
COc1ccc(C)cc1NS(=O)(=O)c1ccc2c(c1)CCCN2C(C)=O	/	/	5.0%	/	/	/
Cc1cc(C=C(C#N)C#N)c(C)n1-c1ccccc1	-1.1%	?	4.78µM*	-9.5%	6.2%	?
CCOC(=O)CNC(=O)O[C@@H]1C(=O)c2cc(Br)ccc2O[C@H]1c1ccc2c(c1)OCO2	0.5%	/	/	4.2%	/	/
SMILES	Luc counter	Rab9 prom act	FLuc modulator	SMN2 splice enh	ELG1 genotoxic	NPC1 promoter act
CC(C)(C)c1ccc(-c2noc(CCC(=O)N3CCOCC3)n2)cc1	1.6%	1.78µM*	2.39µM*	?	?	?
CC(=O)c1ccc(NC(=O)c2ccc(C)c(Br)c2)cc1	-1.1%	0.794µM*	6.01µM*	11.2µM*	?	2.51µM*
CCOC(=O)N1CCc2c(sc3c2c(=O)n(CCc2ccccc2)c(=O)n3Cc2c(F)cccc2Cl)C1	/	/	0.2%	3.3%	/	/
Cc1ccnc(NC(=S)NC(=O)c2ccco2)c1	-16.6%	2µM*	12µM*	87.8%	?	2µM*
COc1ccc(NC(=O)/C(C#N)=C/c2cc(C)n(-c3ccc(F)cc3)c2C)cc1	/	/	?	3.4%	/	/
CC(C)(C)c1ccc(C(=O)Nc2ccccc2NC(=O)c2ccco2)cc1	-1.1%	-1.8%	19µM*	-12.7%	-2.6%	-0.6%

Screening results (PubChem BioAssay)
